Of roughly 8,800 targets only a part is listed; those with a hit were picked by preference. About 0.5% of all pairs of compound and target were hits.
Experiments:
Test in all cases: log2 fold change, soluble protein after heating vs DMSO (PISA); higher = thermal stabilisation; K562 lysate, 10 uM; active = over 0.2 and 3.5 SD of the protein, either way, in both replicates (recomputed)
lapatinib = compound: CS(=O)(=O)CCNCc1ccc(-c2ccc3ncnc(Nc4ccc(OCc5cccc(F)c5)c(Cl)c4)c3c2)o1 [lapatinib]
In short: (§1)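 Pellets of K562 cells were dounce-homogenised in PBS pH 7.4 with 1 mM MgCl2, and the crude extract was held at 1 mg/mL protein for a 30 min treatment with 10 μM compound. Aliquots were heated for 3 min over 48°C-58°C and pooled before NP-40 was added to 0.5% at 4°C. The supernatant from 21,000xg for 90 min was quantified by TMTpro 16plex LC-MS/MS with channel sums equalised. Values are reported from duplicates as log-two fold change in thermal stability relative to solvent controls.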

pictilisib = compound: CS(=O)(=O)N1CCN(Cc2cc3nc(-c4cccc5[nH]ncc45)nc(N4CCOCC4)c3s2)CC1 [pictilisib]
In short: as §1

crizotinib = compound: C[C@@H](Oc1cc(-c2cnn(C3CCNCC3)c2)cnc1N)c1c(Cl)ccc(F)c1Cl [crizotinib]
In short: as §1

[1] = compound: C[C@H](C1=CC=C(C=C1)C(=O)NC2=C3C=CNC3=NC=C2)N
In short: as §1

duvelisib = compound: C[C@H](Nc1ncnc2nc[nH]c12)c1cc2cccc(Cl)c2c(=O)n1-c1ccccc1 [duvelisib]
In short: as §1

gandotinib = compound: Cc1cc(Nc2cc(CN3CCOCC3)c3nc(C)c(Cc4ccc(Cl)cc4F)n3n2)n[nH]1 [gandotinib]
In short: as §1

tozasertib = compound: Cc1cc(Nc2cc(N3CCN(C)CC3)nc(Sc3ccc(NC(=O)C4CC4)cc3)n2)n[nH]1 [tozasertib]
In short: as §1

doramapimod = compound: Cc1ccc(-n2nc(C(C)(C)C)cc2NC(=O)Nc2ccc(OCCN3CCOCC3)c3ccccc23)cc1 [doramapimod]
In short: as §1

bafetinib = compound: Cc1ccc(NC(=O)c2ccc(CN3CC[C@H](N(C)C)C3)c(C(F)(F)F)c2)cc1Nc1nccc(-c2cncnc2)n1 [bafetinib]
In short: as §1

[2] = compound: Cc1cccc(CC(=O)N2CCc3c2ccc(-c2cn(C)c4ncnc(N)c24)c3F)n1
In short: as §1

Measured: log2 fold change

TOR3A (UniProt Q9H497)
inactive: pictilisib -0.077 | crizotinib 0.023 | [1] -0.078 | duvelisib 0.012 | gandotinib 0.012 | tozasertib -0.047 | doramapimod -0.024 | bafetinib 0.046 | [2] 0.048
active: lapatinib -0.43

UBR3 isoform 4 (UniProt Q6ZT12)
inactive: lapatinib -0.003 | pictilisib 0.01 | crizotinib -0.092 | [1] -0.006 | duvelisib -0.003 | gandotinib -0.046 | tozasertib 0.06 | doramapimod 0.015 | bafetinib -0.042 | [2] 0.05

TLK2 isoform 2 (UniProt Q86UE8)
active: gandotinib 0.351
inactive: lapatinib -0.041 | pictilisib 0.112 | crizotinib -0.029 | [1] -0.115 | duvelisib -0.042 | tozasertib 0.126 | doramapimod 0.006 | bafetinib 0.004 | [2] 0.049

TUBA3C (UniProt P0DPH7)
Chain of UniProt P0DPH7 (P0DPH7 whole entry, looked up): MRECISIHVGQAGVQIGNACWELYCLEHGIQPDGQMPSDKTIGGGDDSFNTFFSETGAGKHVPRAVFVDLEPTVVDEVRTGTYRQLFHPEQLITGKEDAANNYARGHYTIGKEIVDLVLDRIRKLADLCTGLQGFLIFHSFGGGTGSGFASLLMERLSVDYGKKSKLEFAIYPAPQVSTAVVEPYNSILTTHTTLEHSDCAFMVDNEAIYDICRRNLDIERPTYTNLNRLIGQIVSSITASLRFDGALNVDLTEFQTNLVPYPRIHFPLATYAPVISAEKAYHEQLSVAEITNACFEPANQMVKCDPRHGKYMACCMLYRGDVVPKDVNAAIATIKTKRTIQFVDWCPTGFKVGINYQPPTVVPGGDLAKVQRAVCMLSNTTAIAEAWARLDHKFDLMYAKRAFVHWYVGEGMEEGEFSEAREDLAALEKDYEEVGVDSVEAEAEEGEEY
inactive: lapatinib 0.038 | pictilisib -0.003 | crizotinib -0.078 | [1] 0.009 | duvelisib 0.03 | gandotinib 0.072 | tozasertib 0.055 | doramapimod 0.014 | bafetinib 0.012 | [2] 0.023

TXNRD2 (UniProt Q9NNW7)
Chain of UniProt Q9NNW7 (Q9NNW7 whole entry, looked up): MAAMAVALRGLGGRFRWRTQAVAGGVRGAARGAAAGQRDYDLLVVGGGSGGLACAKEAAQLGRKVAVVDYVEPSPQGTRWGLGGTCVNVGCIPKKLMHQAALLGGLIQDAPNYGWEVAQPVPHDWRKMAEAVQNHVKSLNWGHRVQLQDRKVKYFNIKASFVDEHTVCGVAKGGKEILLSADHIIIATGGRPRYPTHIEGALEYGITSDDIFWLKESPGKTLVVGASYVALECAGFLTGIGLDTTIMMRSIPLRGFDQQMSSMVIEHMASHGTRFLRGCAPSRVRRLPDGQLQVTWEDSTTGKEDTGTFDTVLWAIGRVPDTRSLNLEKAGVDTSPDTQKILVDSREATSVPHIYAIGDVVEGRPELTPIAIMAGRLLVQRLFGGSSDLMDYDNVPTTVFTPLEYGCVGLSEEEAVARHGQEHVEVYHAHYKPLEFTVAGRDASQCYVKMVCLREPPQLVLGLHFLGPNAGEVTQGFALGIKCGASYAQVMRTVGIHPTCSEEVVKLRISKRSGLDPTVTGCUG
inactive: lapatinib 0 | pictilisib -0.017 | crizotinib 0.003 | [1] -0.046 | duvelisib 0.084 | gandotinib 0.059 | tozasertib -0.042 | doramapimod -0.066 | bafetinib 0.041 | [2] 0.034

TRIM25 (UniProt Q14258)
Chain of UniProt Q14258 (Q14258 whole entry, looked up): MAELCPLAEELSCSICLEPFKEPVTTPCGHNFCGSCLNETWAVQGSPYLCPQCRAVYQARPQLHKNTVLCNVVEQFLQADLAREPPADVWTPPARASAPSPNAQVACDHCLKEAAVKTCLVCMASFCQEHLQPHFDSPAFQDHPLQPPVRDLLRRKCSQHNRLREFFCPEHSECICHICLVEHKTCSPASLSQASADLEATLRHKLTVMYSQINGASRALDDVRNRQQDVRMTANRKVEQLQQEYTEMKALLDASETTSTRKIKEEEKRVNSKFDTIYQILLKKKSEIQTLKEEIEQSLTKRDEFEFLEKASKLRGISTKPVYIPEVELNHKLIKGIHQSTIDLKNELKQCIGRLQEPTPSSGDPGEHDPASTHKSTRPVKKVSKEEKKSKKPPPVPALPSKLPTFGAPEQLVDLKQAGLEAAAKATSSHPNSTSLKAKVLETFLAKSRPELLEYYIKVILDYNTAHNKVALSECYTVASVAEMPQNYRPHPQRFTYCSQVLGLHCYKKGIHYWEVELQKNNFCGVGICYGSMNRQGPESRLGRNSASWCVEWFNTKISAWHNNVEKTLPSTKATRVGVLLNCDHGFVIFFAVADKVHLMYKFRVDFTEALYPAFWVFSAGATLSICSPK
inactive: lapatinib 0.009 | pictilisib -0.031 | crizotinib 0.1 | [1] 0.031 | duvelisib -0.021 | gandotinib 0 | tozasertib 0.03 | doramapimod -0.036 | bafetinib -0.012 | [2] -0.038

TUBB (UniProt P07437)
Chain of UniProt P07437 (P07437 whole entry, looked up): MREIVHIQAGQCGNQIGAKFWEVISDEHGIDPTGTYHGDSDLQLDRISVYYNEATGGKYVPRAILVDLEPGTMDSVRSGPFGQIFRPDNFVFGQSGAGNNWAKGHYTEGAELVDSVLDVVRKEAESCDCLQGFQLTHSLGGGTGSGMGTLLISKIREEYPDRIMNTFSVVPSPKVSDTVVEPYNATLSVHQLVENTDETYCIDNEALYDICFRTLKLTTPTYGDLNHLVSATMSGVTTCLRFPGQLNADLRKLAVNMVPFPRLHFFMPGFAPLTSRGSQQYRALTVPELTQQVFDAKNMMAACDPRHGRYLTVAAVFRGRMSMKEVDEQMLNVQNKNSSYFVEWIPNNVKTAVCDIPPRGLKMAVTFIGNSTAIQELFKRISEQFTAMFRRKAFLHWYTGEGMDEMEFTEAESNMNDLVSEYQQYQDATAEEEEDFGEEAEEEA
inactive: lapatinib -0.035 | pictilisib -0.002 | crizotinib -0.043 | [1] -0.005 | duvelisib 0.008 | gandotinib 0.065 | tozasertib -0.022 | doramapimod -0.047 | bafetinib 0.024 | [2] -0.01

TNFAIP3 (UniProt P21580)
Chain of UniProt P21580 (P21580 whole entry, looked up): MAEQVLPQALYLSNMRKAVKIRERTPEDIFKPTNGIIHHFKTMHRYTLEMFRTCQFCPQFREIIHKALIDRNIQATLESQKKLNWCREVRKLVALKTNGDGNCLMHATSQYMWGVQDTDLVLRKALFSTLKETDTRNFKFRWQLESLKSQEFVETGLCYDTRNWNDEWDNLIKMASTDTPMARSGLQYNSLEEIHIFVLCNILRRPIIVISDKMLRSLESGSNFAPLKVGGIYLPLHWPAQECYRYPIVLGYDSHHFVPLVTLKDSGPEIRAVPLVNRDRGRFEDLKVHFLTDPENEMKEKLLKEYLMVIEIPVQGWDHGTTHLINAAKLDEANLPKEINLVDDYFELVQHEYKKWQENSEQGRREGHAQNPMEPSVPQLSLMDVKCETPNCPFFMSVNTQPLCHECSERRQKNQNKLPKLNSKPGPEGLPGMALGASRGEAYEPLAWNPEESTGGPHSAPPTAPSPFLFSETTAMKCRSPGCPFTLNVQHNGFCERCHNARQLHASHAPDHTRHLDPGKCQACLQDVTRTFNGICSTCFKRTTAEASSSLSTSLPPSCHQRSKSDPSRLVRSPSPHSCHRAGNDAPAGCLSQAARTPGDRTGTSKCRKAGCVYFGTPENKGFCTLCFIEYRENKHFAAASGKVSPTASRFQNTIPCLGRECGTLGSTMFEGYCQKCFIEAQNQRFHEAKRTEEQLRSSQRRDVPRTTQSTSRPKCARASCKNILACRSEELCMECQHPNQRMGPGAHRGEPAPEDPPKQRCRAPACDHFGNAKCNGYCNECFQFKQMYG
inactive: lapatinib -0.032 | pictilisib 0.052 | crizotinib -0.013 | [1] 0.032 | duvelisib 0.038 | gandotinib -0.075 | tozasertib 0.744 | doramapimod 0.084 | bafetinib -0.02 | [2] -0.023

TRIM56 (UniProt Q9BRZ2)
inactive: lapatinib 0.001 | pictilisib -0.002 | crizotinib -0.002 | [1] 0.085 | duvelisib 0.003 | gandotinib -0.071 | tozasertib 0 | doramapimod 0.023 | bafetinib -0.132 | [2] 0.085

TRNAU1AP (UniProt Q9NX07)
inactive: lapatinib 0 | pictilisib -0.091 | crizotinib -0.019 | [1] -0.221 | duvelisib -0.058 | gandotinib 0.042 | tozasertib -0.018 | doramapimod 0.031 | bafetinib -0.001 | [2] 0.061

TNIK isoform 4 (UniProt Q9UKE5)
inactive: lapatinib -0.017 | pictilisib 0.012 | crizotinib -0.055 | [1] 0.038 | duvelisib 0.004 | gandotinib 0.153 | tozasertib 0.098 | doramapimod 0.205 | bafetinib -0.007 | [2] -0.04

UBE2D1 (UniProt P51668)
inactive: lapatinib 0.052 | pictilisib 0.043 | crizotinib 0.01 | [1] -0.012 | duvelisib 0.031 | gandotinib -0.047 | tozasertib 0.081 | doramapimod 0.038 | bafetinib -0.058 | [2] -0.033

TESC (UniProt Q96BS2)
inactive: lapatinib -0.03 | pictilisib -0.122 | crizotinib 0 | [1] -0.095 | duvelisib 0.026 | gandotinib -0.066 | tozasertib 0.026 | doramapimod 0.073 | bafetinib 0.048 | [2] 0.037

TTK (UniProt P33981)
inactive: lapatinib 0.061 | pictilisib 0.142 | crizotinib -0.008 | [1] 0 | duvelisib -0.031 | gandotinib 0.058 | tozasertib -0.054 | doramapimod 0.143 | bafetinib -0.068 | [2] 0.024

TJP1 isoform 2 (UniProt Q07157)
Chain of UniProt Q07157 (Q07157 whole entry, looked up): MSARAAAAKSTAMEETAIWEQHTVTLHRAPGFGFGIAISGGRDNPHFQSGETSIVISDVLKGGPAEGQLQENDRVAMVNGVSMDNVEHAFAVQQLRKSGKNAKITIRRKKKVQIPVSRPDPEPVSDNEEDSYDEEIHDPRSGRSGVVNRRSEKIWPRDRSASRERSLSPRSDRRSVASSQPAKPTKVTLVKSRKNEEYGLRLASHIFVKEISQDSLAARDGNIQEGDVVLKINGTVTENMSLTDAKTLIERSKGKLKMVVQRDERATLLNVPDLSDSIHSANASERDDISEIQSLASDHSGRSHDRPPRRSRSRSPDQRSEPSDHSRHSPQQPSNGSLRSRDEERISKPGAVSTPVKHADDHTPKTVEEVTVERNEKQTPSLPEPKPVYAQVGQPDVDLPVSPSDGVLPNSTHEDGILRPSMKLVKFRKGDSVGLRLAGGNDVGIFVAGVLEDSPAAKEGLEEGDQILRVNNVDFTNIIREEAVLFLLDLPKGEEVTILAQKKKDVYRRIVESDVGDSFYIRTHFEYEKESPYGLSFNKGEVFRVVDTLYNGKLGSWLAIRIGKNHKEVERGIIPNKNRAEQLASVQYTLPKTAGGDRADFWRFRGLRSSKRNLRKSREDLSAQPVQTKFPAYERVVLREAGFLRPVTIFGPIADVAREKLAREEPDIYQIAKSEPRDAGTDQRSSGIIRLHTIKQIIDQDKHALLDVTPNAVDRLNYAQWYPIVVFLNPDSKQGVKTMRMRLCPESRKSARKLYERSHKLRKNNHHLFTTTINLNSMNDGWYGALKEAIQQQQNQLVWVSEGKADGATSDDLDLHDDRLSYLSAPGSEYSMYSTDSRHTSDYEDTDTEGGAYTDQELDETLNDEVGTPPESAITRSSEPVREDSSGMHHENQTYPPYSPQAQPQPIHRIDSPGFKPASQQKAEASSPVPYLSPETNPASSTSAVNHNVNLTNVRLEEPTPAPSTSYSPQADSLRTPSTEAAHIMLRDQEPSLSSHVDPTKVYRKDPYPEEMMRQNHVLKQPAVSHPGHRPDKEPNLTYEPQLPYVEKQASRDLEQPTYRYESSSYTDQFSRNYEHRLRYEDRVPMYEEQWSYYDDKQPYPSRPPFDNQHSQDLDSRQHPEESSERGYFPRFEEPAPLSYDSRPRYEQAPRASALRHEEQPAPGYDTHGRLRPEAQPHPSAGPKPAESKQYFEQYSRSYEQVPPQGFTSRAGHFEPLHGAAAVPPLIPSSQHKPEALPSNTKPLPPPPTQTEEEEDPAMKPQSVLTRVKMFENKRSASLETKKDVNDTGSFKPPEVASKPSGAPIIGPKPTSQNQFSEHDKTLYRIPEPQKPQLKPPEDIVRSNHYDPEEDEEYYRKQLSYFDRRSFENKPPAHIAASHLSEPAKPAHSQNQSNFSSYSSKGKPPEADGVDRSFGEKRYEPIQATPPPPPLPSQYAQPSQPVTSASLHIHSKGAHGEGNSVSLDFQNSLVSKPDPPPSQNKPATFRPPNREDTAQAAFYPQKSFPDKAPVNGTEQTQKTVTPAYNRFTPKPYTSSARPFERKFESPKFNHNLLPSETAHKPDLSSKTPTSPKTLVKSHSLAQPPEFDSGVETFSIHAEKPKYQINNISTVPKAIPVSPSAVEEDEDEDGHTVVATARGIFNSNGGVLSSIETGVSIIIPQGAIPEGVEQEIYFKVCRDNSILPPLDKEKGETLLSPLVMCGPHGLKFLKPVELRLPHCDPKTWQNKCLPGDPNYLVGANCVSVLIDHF
inactive: lapatinib -0.015 | pictilisib -0.028 | crizotinib 0.016 | [1] -0.065 | duvelisib -0.014 | gandotinib 0.075 | tozasertib -0.002 | doramapimod 0.014 | bafetinib -0.062 | [2] 0.111

TPP2 (UniProt P29144)
inactive: lapatinib -0.007 | pictilisib 0.014 | crizotinib -0.009 | [1] 0.035 | duvelisib 0.011 | gandotinib -0.011 | tozasertib -0.009 | doramapimod 0.007 | bafetinib -0.008 | [2] -0.011

TRAPPC6A isoform 2 (UniProt O75865)
inactive: lapatinib 0.02 | pictilisib 0.015 | crizotinib 0.001 | [1] -0.146 | duvelisib -0.006 | gandotinib 0.14 | tozasertib -0.039 | doramapimod -0.01 | bafetinib 0.017 | [2] 0.05

TGFBRAP1 (UniProt Q8WUH2)
inactive: lapatinib -0.029 | pictilisib -0.021 | crizotinib -0.034 | [1] -0.001 | duvelisib -0.03 | gandotinib -0.138 | tozasertib 0.052 | doramapimod 0.028 | bafetinib -0.056 | [2] -0.007

TUBGCP2 isoform 4 (UniProt Q9BSJ2)
inactive: lapatinib -0.008 | pictilisib -0.029 | crizotinib -0.119 | [1] 0.08 | duvelisib -0.001 | gandotinib -0.087 | tozasertib 0.002 | doramapimod 0.033 | bafetinib 0.002 | [2] 0.009

UBXN6 (UniProt Q9BZV1)
Chain of UniProt Q9BZV1 (Q9BZV1 whole entry, looked up): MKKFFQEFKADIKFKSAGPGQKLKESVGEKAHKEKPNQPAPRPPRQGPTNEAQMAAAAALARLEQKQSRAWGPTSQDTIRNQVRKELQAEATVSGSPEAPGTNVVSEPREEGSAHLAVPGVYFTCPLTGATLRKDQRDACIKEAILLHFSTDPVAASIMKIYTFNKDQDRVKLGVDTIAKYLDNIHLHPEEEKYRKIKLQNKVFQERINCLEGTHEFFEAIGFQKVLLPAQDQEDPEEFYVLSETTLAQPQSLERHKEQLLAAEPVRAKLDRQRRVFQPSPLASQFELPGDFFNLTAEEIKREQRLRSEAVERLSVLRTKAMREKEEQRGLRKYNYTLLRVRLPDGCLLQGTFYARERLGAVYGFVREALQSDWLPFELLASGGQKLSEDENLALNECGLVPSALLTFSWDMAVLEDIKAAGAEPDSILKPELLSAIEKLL
inactive: lapatinib -0.075 | pictilisib -0.048 | crizotinib 0.004 | [1] -0.014 | duvelisib -0.028 | gandotinib -0.018 | tozasertib 0.008 | doramapimod 0.017 | bafetinib 0.033 | [2] -0.023

TRMT2A (UniProt Q8IZ69)
inactive: lapatinib -0.01 | pictilisib -0.057 | crizotinib -0.017 | [1] -0.002 | duvelisib -0.036 | gandotinib -0.03 | tozasertib 0.001 | doramapimod -0.002 | bafetinib -0.016 | [2] 0.009

TRA2A (UniProt Q13595)
inactive: lapatinib -0.012 | pictilisib 0.032 | crizotinib -0.184 | [1] -0.048 | duvelisib -0.048 | gandotinib -0.011 | tozasertib 0.015 | doramapimod 0.086 | bafetinib 0.042 | [2] 0.053

TCAF2 (UniProt A6NFQ2)
inactive: lapatinib 0.024 | pictilisib -0.017 | crizotinib -0.108 | [1] -0.02 | duvelisib 0.004 | gandotinib -0.098 | tozasertib 0.008 | doramapimod -0.03 | bafetinib -0.048 | [2] 0.041

TCF12 isoform 3 (UniProt Q99081)
inactive: lapatinib -0.047 | pictilisib 0.055 | crizotinib 0.034 | [1] -0.038 | duvelisib 0.025 | gandotinib 0.056 | tozasertib 0.023 | doramapimod -0.011 | bafetinib -0.11 | [2] -0.001

TUBGCP4 (UniProt Q9UGJ1)
inactive: lapatinib -0.022 | pictilisib 0.011 | crizotinib -0.012 | [1] -0.007 | duvelisib 0.03 | gandotinib -0.125 | tozasertib -0.022 | doramapimod -0.041 | bafetinib -0.076 | [2] 0.019

TPM1 (UniProt H7BYY1)
inactive: lapatinib 0.028 | pictilisib 0.042 | crizotinib 0.096 | [1] 0.063 | duvelisib -0.004 | gandotinib -0.118 | tozasertib 0.012 | doramapimod -0.025 | bafetinib 0.026 | [2] -0.158

TLK1 isoform 2 (UniProt Q9UKI8)
inactive: lapatinib -0.047 | pictilisib 0.135 | crizotinib -0.061 | [1] -0.032 | duvelisib -0.048 | tozasertib 0.014 | doramapimod 0.011 | bafetinib -0.014 | [2] 0.022
active: gandotinib 0.456

TMEM97 (UniProt Q5BJF2)
active: [1] -0.277
inactive: lapatinib -0.052 | pictilisib -0.004 | crizotinib 0.113 | duvelisib 0.014 | gandotinib 0.17 | tozasertib -0.013 | doramapimod -0.127 | bafetinib -0.015 | [2] 0.12

TYW3 (UniProt Q6IPR3)
inactive: lapatinib -0.014 | pictilisib 0.008 | crizotinib -0.022 | [1] -0.144 | duvelisib 0.018 | gandotinib 0.1 | tozasertib 0 | doramapimod 0.054 | bafetinib 0.051 | [2] 0.176

TMEM199 (UniProt Q8N511)
inactive: lapatinib -0.034 | pictilisib -0.035 | crizotinib 0.062 | [1] -0.053 | duvelisib 0.051 | gandotinib 0.016 | tozasertib 0.074 | doramapimod -0.068 | bafetinib -0.016 | [2] 0.099

TK1 (UniProt P04183)
inactive: lapatinib -0.006 | pictilisib 0.022 | crizotinib 0.022 | [1] -0.133 | duvelisib 0.023 | gandotinib 0.062 | tozasertib 0 | doramapimod 0 | bafetinib 0.009 | [2] 0.021

Source: the supplement of paper PMC10849652
